We go through 40 compounds from PubChem BioAssay (Tox21).

Records with an inconclusive call do not appear. Entries that show only a call come without a potency. Values without a mark were called inactive. The source made the active and inactive calls. Calls come from the whole dose curve; as a rule, active = well fitted activation curve with a large enough effect in the repeat runs; inconclusive = weak or mixed curves; inactive = no such curve, though single readings can be large or run the other way.

Sequence of Nuclear receptor subfamily 1 group I member 3 (Homo sapiens) (Q14994 whole entry, looked up): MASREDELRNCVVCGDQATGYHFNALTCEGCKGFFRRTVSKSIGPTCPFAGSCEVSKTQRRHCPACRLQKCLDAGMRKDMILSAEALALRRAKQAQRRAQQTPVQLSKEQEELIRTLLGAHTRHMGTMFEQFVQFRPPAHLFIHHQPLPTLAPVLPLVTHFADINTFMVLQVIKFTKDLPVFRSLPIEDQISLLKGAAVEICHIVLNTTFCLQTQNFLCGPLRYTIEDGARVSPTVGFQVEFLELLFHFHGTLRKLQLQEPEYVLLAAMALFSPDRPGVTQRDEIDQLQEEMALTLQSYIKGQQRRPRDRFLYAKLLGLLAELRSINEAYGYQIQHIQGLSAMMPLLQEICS

The assay addresses Nuclear receptor subfamily 1 group I member 3 (Homo sapiens) (UniProt Q14994). Nature of the assay: qHTS assay to identify small molecule agonists of the constitutive androstane receptor (CAR) signaling pathway (AID 1224839).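 Note: HepG2 cells stably carrying human CAR and a CYP2B6 luciferase reporter; nearly all actives have a fitted effect of over 15% in size.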 The note with it: HepG2 hCAR CYP2B6-luciferase, agonist mode, 24 h; series mostly up to 92.4 µM. The source says: National Center for Advancing Translational Sciences [NCATS] NIH Chemical Genomics Center [NCGC] U.S. Environmental Protection Agency [EPA] National Institutes of Environmental Health Sciences [NIEHS] National Toxicology Program [NTP] Assay overview: The constitutive androstane receptor (CAR) is a nuclear receptor which regulates multiple drug metabolizing enzymes (DMEs) and transporters. Activating CAR will generally increase the transcription and subsequent translation of CYP2B6 and CYP3A4. These two DMEs represent about 50% of the drug metabolizing potential in the body. […] Recently, there have also been studies performed indicating CARs role in energy metabolism and cancer therapy. Therefore, inducing CARs activity could have a potential effect on diabetes and cancer. Identifying environmental toxins and compounds which modulate CAR, through the use of the Tox21 10K compound collection, will be an important step in determining the toxicity and potential therapeutic effects these factors will have on the human body.
Assay Protocol Summary: A double-stable (hCAR and CYP2B6-2.2kb) transfected cell line, derived from human hepatoma (HepG2) cells, was utilized for the duration of the quantitative high-throughput screens. The HepG2-CYP2B6-hCAR cells suspended in DMEM culture medium supplemented with 10% FBS, 5 ug/mL blasticidin, 0.5 mg/mL geneticin, 100 U/mL penicillin and 100 ug/mL streptomycin were dispensed at 2500 cells/4 uL/well in 1536-well white solid bottom plates using a Multidrop Combi. After the assay plates were incubated at 37 C/5% CO2 for 4 hrs, 23 nL of compounds at 15 concentrations (from 5-48 columns) or positive control (from 1 to 4 columns) were transferred to the assay plates using a Pintool station. One uL of PK11195, was added using a Flying Reagent Dispenser to generate a final concentration of 0.75 uM PK11195 inside each well. After a 24 hr incubation period at 37 C/5% CO2, four uL of ONE-Glo reagent was added into the assay plates using a Flying Reagent Dispenser. After a 30 min incubation period at room temperature, the luminescence intensity in the assay plates was measured using a ViewLux plate reader.
In general terms: In qHTS, concentration-response curves come from the screen itself.
In the case of `COc1ccc(OC)c(Cl)c1`, the Potency entry is “inactive”.
With `CC(CO)c1ccccc1` (stereo not given), the Potency result was “inactive”.
For the compound `O=C(OCC(O)CO)c1ccccc1Nc1ccnc2c(C(F)(F)F)cccc12` (stereo not given), the Potency entry is “inactive”.
`Nc1ccc(S(=O)(=O)Nc2ccc(Cl)nn2)cc1`: the Potency entry was “inactive”.
`COC(=O)CCCCCCCC(=O)OC`: the Potency entry is “inactive”.
On to `COC(=O)c1ccccc1C(=O)c1ccc(OCCN2CCCCC2)cc1`, for which the Potency entry is “inactive”.
Same read-out and setting: the result for `CCCCCCOC(=O)CC` reads “inactive”; that for `CCOCCOCCOCC`, “inactive”; that for `CCCCCCCCOS(=O)(=O)O`, “inactive”.
As to `C=Cc1ccccn1`, the Potency result is “inactive”.
Consider `C=C(C)C1CCC(C)(O)CC1` (stereo not given), for which the Potency result is “inactive”.
The same measure, in the same setting: under `CCOC(=O)c1ncn2c1CN(C)C(=O)c1cc(F)ccc1-2` stands “inactive”; under `C=C(C)C(=O)OCc1ccccc1`, “inactive”.
Turning to `CCCOC(=O)C(C)O` (stereo not given), the Potency result was “inactive”.
Consider `O=C(CCNNC(=O)c1ccncc1)NCc1ccccc1`, for which the Potency entry is “inactive”.
For the compound `CC(C)(C)c1nnc(NS(=O)(=O)c2ccc(N)cc2)s1`, the Potency result is “inactive”.
As to `C[C@@H]1O[C@@H](O[C@@H]2[C@@H](O)[C@H](OCCc3ccc(O)c(O)c3)O[C@H](CO[C@@H]3O[C@H](CO)[C@@H](O)[C@H](O)[C@H]3O)[C@H]2OC(=O)/C=C/c2ccc(O)c(O)c2)[C@H](O)[C@H](O)[C@H]1O`, the Potency result was “inactive”.
On to `CC1(C)S[C@@H]2[C@H](N=CN3CCCCCC3)C(=O)N2[C@H]1C(=O)O`, for which the Potency entry was “inactive”.
`CCCCCCCC/C=C\CCCCCCCC(=O)OCCCC`: the activation was 0.178% [at 19 µM].
`CC(=O)NCc1c(I)c(NC(C)=O)c(I)c(C(=O)O)c1I`: the Potency entry was “inactive”.
The same measure, in the same setting: under `CC(COC(C)(C)C)OCCCO` (stereo not given) stands “inactive”; under `C[C@@H](O)[C@H]1C(=O)N2C(C(=O)O)=C(SCCN=CN)C[C@H]12`, “inactive”.
Turning to `NNc1nnc(NN)c2ccccc12`, the Potency entry is “inactive”.
For the compound `c1ccc2nccnc2c1`, the Potency result is “inactive”.
Turning to `CCCCCOC(=O)CCC`, the Potency entry is “inactive”.
With `Cc1ccsc1/C=C/C1=NCCCN1C`, the Potency entry was “inactive”.
Still for that read-out and setting: under `CCCC/C=C/C=C\C=O` stands “inactive”; under `CC(C)(C)NC(N)=O`, “inactive”; under `Cc1ccc(S(=O)(=O)O)c(C)c1`, “inactive”.
Turning to `CCCCCCCCCCCCCC`, the Potency result is “inactive”.
The same measure, in the same setting: under `CC(C(=O)O)c1ccc2c(c1)CC(=O)c1ccccc1S2` (stereo not given) stands “inactive”; under `C=C(C)C(=O)OCCNC(C)(C)C`, “inactive”.
Consider `O=C(O)CCSSCCC(=O)O`, for which the Potency result was “inactive”.
Same read-out and setting: the result for `Cc1c(I)c(=O)n(-c2ccccc2)n1C` reads “inactive”.
On the same count and under the same terms, under `CC(C)NCC(O)COc1ccc(COCCOC(C)C)cc1` (stereo not given) stands “inactive”.
Still for that read-out and setting: under `C=COCCOCCOCCOC=C` stands “inactive”; under `COCCOCCOCCOCCOCCO`, “inactive”; under `O=C(OCc1ccccc1)C(=O)OCc1ccccc1`, “inactive”.
As for `CC(=O)OC(C)OC(=O)C(C)c1ccc(-c2ccccc2)c(F)c1` (stereo not given), the Potency entry was “inactive”.
`C=C1CC/C=C(\C)CC[C@@H]2[C@@H]1CC2(C)C`: the Potency entry was “inactive”.
